Only some compounds are listed: those with a hit (about 13% of all), similar ones and a draw of the others.
Cycloheximide cs: affects cycloheximide protein synthesis inhibition readout, counter-screen; cell reporter, cycloheximide protein synthesis inhibition counterscreen; max response, %; actives 12% (n = 300,000); AID 2314; in the data active = max response mostly above about 13%, no sharp cut-off; inactive = mostly below about 14%; note: read at 38.3 µM for the half of the compounds with a filed dose
MARV entry inh: inhibitors of Marburg virus binding or cell entry; Marburg virus pseudotyped entry inhibition, cell reporter; Potency, µM (top dose mostly 37.8 µM), usual class: inhibitors; actives 1.8% (n = 300,000); calls by dose curve; tested in HEK293 cells
Lassa entry inh: Lassa virus entry inhibition; Potency, µM (top dose mostly 37.9 µM), actives largely listed as inhibitors; actives 1.2% (n = 300,000); Lassa virus pseudotype entry inhibition, cell reporter; calls by dose curve; tested in HEK293 cells; note: nearly all actives have a fitted effect of over 50% in size
FMDV antiviral: blocks foot and mouth disease virus. FMDV antiviral cell-based qHTS. Potency, µM (titrated, usually from 57.9 µM), most hits filed as inhibitors. actives 1.2% (n = 410,000); calls by dose curve; tested in HEK293T cells; note: read-out not given here; nearly all actives have a fitted effect of over 45% in size
HCV inh: inhibitors of hepatitis C virus infection. Huh7.5.1 HCVcc-Cre infection, luciferase reporter, 44 h. Potency, µM (series often up to 41.8 µM), hits mostly inhibitors. actives 3.4% (n = 340,000). AID 651820; active = well fitted inhibition curve with a large enough effect; inconclusive = small, poorly fitted or top-dose-only effect, or another doubt; inactive = no such curve, though single readings can be large or run the other way
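Reporter virus HCVcc-Cre (~0.5 moi) infects cells exposed to compound; seeding density 1,000 cells/well with 4 h settling beforehand. Luminescence, 15 sec read, taken 44 h post-infection following a 15 min RT substrate incubation.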
Shiga inhibitor: inhibitors of Shiga toxin in Vero cells; inhibition, % at 38.7 µM; actives 9.2% (n = 290,000); Vero cells, Shiga toxin protein synthesis inhibition reporter; in the data active = inhibition mostly above about 28%, no sharp cut-off; inactive = mostly below about 43%
Numbers stand for hits; . = inactive; ? = inconclusive; / = not tested or not shown; ! = a repeat was not active.

SMILES | Cycloheximide cs | MARV entry inh | Lassa entry inh | FMDV antiviral | HCV inh | Shiga inhibitor
COc1cccc(Cn2cccc(NC(=O)Nc3ccc(C#N)cc3)c2=O)c1 | . | ? | ? | 17.8µM | 3.98µM | .
Cc1scc(C(=O)N/N=C/c2ccco2)c1C | 29.3 | . | . | . | . | 53.1
O=C(NCCN1CCOCC1)c1ccc(Cl)c(Cl)c1 | . | . | . | . | . | .
CCN(CC)CCN1C(=O)C(=O)/C(=C(/O)c2ccc(OC)cc2)C1c1cccs1 (stereo unspecified) | 58 | / | / | / | / | 67
CCCCN1C2=NCCCN2c2ccccc21 | . | ? | . | / | . | .
Nc1nonc1-n1nnc(C(=O)N/N=C/c2cc(Br)ccc2O)c1CNc1ccccc1 | . | ? | ? | . | 10µM | .
N[C@H](C(=O)O)C(O)C(O)C(O)CO (stereo partly specified) | / | / | / | . | / | /
COc1ccc(N(CC(=O)Nc2cccc(N(C)S(C)(=O)=O)c2)S(=O)(=O)c2ccccc2)cc1Cl | . | ? | . | . | ? | .
CCOC(=O)C1(CCOc2ccccc2)CCN(Cc2cccs2)CC1 | . | ? | / | ? | ? | .
O=C(NC1CC1)c1cccc(NC(=O)C2CCCC2)c1 | / | / | . | . | . | /
COc1cccc(CNC(=O)c2cc(-c3cccs3)nc3ccccc23)c1 | / | . | . | . | / | /
C[C@@H](NC(=O)C1(c2ccccc2)CCN(C(=O)OC(C)(C)C)CC1)C(=O)N[C@@H](Cc1ccccc1)C(=O)O | . | / | / | . | . | .
S=P(N1CCCCCC1)(N1CC1)N1CC1 | / | 7.1µM | ? | . | . | /
CCCCCC1=CCC/C1=N\NC(=O)c1ccc2c(c1)OCO2 | 19 | . | / | . | . | .
O=C(N/N=C/c1cc([N+](=O)[O-])ccc1O)c1ccc2c(c1)OCCO2 | 18 | ? | ? | . | ? | .
Cc1ccc(N=Cc2c(O)n(C)c(=O)n(C)c2=O)cc1 | . | / | / | . | . | .
CC1=C/C(=N\NC(=O)c2cccs2)CC(C)(C)C1 | . | . | . | . | . | .
CCN1CCCC1CNC(=O)c1cc2c(C)nc3ccccc3c2o1 (stereo unspecified) | . | . | . | . | ? | .
O=C(N/C(=C\c1cccnc1)C(=O)N1CCCCC1)c1cccc(Br)c1 | . | . | . | . | . | .
COc1ccc(/C=C/c2nc(S(=O)(=O)c3ccccc3)c(N(C)C)o2)cc1 | . | / | / | . | 22µM | .
O=C(CSCc1ccccc1Cl)NCc1ccc(Cl)c(Cl)c1 | / | / | . | . | / | /
CCCC(=O)Nc1ccc(NC(=O)c2cccs2)cn1 | 19.2 | ? | . | . | . | 98.0
COc1cc(CN2CCC(C(=O)NC3CCCC3)CC2)ccc1O | . | . | . | . | . | .
COc1ccc(C(C(=O)NC2CCCC2)N(C(=O)Cc2cccs2)C2CC2)cc1OC (stereo unspecified) | . | . | . | . | . | .
COc1ccc(-n2c(-c3ccco3)nc3c(cnn3-c3ccc(C)cc3)c2=O)cc1 | . | . | ? | 40µM! | ? | .
SMILES | Cycloheximide cs | MARV entry inh | Lassa entry inh | FMDV antiviral | HCV inh | Shiga inhibitor
COc1ccc(NC(=O)CSc2nc(N)c3cc4c(nc3n2)CCCC4)cc1 | 47 | ? | ? | . | . | 61
CCC(=O)N1CCc2cc(Br)cc(S(=O)(=O)N3CCCC(C(=O)O)C3)c21 (stereo unspecified) | . | / | / | . | . | .
CCN(CC)CCN1C(=O)C(=O)/C(=C(/O)c2ccc(OCC(C)C)cc2)C1c1ccncc1 (stereo unspecified) | . | . | / | / | / | .
CCn1c(CSc2nc(C)cc(C)n2)nnc1SCC(=O)Nc1nc(-c2ccccc2)cs1 | . | ? | . | . | ? | .
CN(C)c1ccc(CNC2CC(C)(C)NC(C)(C)C2)cc1 | . | ? | 12µM | . | ? | .
COc1ccc(CC(C(=O)Nc2ccc(OC)cc2)c2nn[nH]n2)cc1 (stereo unspecified) | . | / | / | . | . | .
O=c1nc(/C=C/c2ccc(O)c(O)c2)oc2ccccc12 | 25 | ? | . | . | . | .
COc1ccc(C(C#N)N2CCC(c3ccccc3)=N2)cc1 (stereo unspecified) | 21 | ? | . | . | . | 43
COc1ccccc1C1(O)CCN(C(=O)c2cccs2)CC1 | . | . | . | . | . | .
CCS(=O)(=O)Nc1ccc(C2=NN(C(=O)c3ccco3)C(c3ccc(Cl)o3)C2)cc1 (stereo unspecified) | / | ? | ? | 28.2µM | 22.4µM | /
CC(C)c1nc(Cl)c(C#N)c2c1CCC2 | . | . | . | . | . | .
CCOC(=O)C1(CCOC)CCN(Cc2cccc(OCc3ccccc3)c2)CC1 | . | / | / | ? | ? | .
COc1ccc2nc3oc(C(=O)N4CCCCC4)cc3cc2c1 | 30 | ? | ? | . | . | 76
Cc1ccc(C)c(NC(=O)c2ccc3ccccc3n2)c1 | 30 | . | ? | . | . | .
O=C(NCCc1cn2ccccc2n1)c1ccc(Br)o1 | . | / | / | . | . | .

Compound activity from PubChem.
